Activity calls are given as the source filed them. How the source made its calls: active means hit-call score of the fitted dose curve at least 0.9, where 1 is the maximum; inactive means score below 0.9.

Sequence of Heat shock factor protein 1 (Homo sapiens) (Q00613 whole entry, looked up): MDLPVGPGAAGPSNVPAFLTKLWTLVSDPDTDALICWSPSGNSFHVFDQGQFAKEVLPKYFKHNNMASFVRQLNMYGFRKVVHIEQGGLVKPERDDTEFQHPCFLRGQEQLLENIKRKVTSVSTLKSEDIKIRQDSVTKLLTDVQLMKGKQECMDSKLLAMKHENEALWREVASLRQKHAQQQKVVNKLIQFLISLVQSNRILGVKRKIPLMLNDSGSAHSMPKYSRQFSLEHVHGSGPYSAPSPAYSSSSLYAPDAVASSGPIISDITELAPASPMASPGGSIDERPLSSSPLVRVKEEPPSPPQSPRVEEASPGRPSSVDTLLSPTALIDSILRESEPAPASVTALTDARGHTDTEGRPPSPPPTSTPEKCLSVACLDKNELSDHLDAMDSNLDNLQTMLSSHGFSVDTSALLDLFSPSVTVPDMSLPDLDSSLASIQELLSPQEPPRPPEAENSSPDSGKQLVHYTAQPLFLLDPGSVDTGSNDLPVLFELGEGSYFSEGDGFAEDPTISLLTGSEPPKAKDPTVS

The target of this assay is Heat shock factor protein 1 (Homo sapiens) (UniProt Q00613). The experiment in a line: ATG_HSE_CIS: Attagene CIS-FACTORIAL HepG2 Assay for human Heat Shock Transcription Factor 1 (HSE) (AID 2282953). As to conditions: HepG2 HSE cis-reporter, Attagene RNA transcription; actives raise or lower the signal. The procedure, abridged:
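Endogenous transcription factor activity in transiently transfected HepG2, read as reporter mRNA by RT-PCR with fluorescent capillary electrophoresis after 24 h. Gain or loss of signal fitted versus DMSO baseline.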
On to `Nc1ccc2c(c1)C(=O)c1ccccc1C2=O`, for which the result was inactive. To `CC(=O)C(C)=CC1C(C)=CCCC1(C)C` (centres undefined) belongs “inactive”.

For `CCCCCCC(=O)OCC`, the molecule was classed as inactive. To `CCCCN(CCCC)CCCC` belongs “inactive”; to `Cc1nc(C)nc(N2C[C@@H](C)N(c3ccnc([C@@H](C)O)n3)[C@@H](C)C2)n1`, “inactive”; to `CC(=O)OCCOCCOCCOC(C)=O`, “inactive”.

Regarding `CCOC(=O)CCC(=O)OCC`, the call was inactive. As for `CC(=O)OC/C=C(\C)CCC=C(C)C`, the entry is “inactive”. As for `CC(C)c1ccc(C(=O)N=C(N)N)cc1S(C)(=O)=O`, the entry is “inactive”; as for `Cc1ccc(Cl)cc1`, “inactive”; as for `C[Si]1(C)O[Si](C)(C)O[Si](C)(C)O[Si](C)(C)O1`, “inactive”.

For the molecule `C=CCc1ccc(O)c(OC)c1`, the result was inactive. To `COc1cccc2c1C(=O)c1c(O)c3c(c(O)c1C2=O)C[C@@](O)(C(=O)CO)C[C@@H]3O[C@H]1C[C@H](N)[C@H](O)[C@H](C)O1` belongs “inactive”; to `Cc1cccc(C)c1O`, “inactive”; to `CCCCCC(=O)O`, “inactive”.

Turning to `Oc1ccc2ccccc2c1N=Nc1ccccc1`, the outcome was inactive.

For `NS(=O)(=O)c1cc2c(cc1Cl)NCNS2(=O)=O`, the result was inactive. As for `Cc1ccccc1Cl`, the entry is “inactive”; as for `COc1ccc2c(c1)c(CC(=O)O)c(C)n2C(=O)c1ccc(Cl)cc1`, “inactive”. To `Cc1cccc(Nc2cc(Cl)nc(SCC(=O)O)n2)c1C` belongs “inactive”. As for `CCOC(=O)C(C)(C)Oc1ccc(Cl)cc1`, the entry is “inactive”.

Consider `CCCCOC(=O)CCCCCCCCC(=O)OCCCC`, for which the molecule was called inactive.

With `CCc1c(C(=O)NN2CCCCC2)nn(-c2ccc(Cl)cc2Cl)c1-c1ccc(Br)cc1`, the outcome was inactive.

Regarding `Oc1ccc2c(c1)OC[C@@H](N1CCC(O)(c3ccc(F)cc3)CC1)[C@H]2O`, the result was inactive.
